Measurements from PubChem BioAssay (Tox21).
“And” between values parts separate entries of the source, which are not always exact repeats. Equal values may be shown once. Results filed as inconclusive are left out. A structure can be active in one record and inactive in another. The source made the active and inactive calls. Unless noted, calls come from the whole dose curve; as a rule, active = well fitted curve in the direction sought with a large enough effect in the repeat runs; inconclusive = weak or mixed curves; inactive = no such curve, though single readings can be large; an effect the other way counts as inactive or inconclusive.

Biological target: Nuclear receptor subfamily 1 group I member 3 (Homo sapiens) (UniProt Q14994)
Test: qHTS assay to identify small molecule antagonists of the constitutive androstane receptor (CAR) signaling pathway (AID 1224838);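 note: HepG2 cells stably expressing hCAR with CYP2B6 luciferase reporter stimulated by CITCO; nearly all actives have a fitted effect of over 40% in size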
Conditions: HepG2-CYP2B6-hCAR luciferase, CITCO-stimulated, 24 h; series mostly up to 92.4 µM; activity, negative = inhibition: at the top concentration
Outline: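 Quantitative HTS in double-stable HepG2-CYP2B6-hCAR cells. After 4 h plating, cells get compound (15 concentrations) and CITCO at 50 nM final, incubate 24 h at 37 C, then ONE-Glo luminescence is read.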
% is set by controls: 0 for no effect and ±100 for the full control effect; potency is the fitted concentration of half-maximal effect.

Chain of Nuclear receptor subfamily 1 group I member 3 (Homo sapiens) (Q14994 whole entry, looked up): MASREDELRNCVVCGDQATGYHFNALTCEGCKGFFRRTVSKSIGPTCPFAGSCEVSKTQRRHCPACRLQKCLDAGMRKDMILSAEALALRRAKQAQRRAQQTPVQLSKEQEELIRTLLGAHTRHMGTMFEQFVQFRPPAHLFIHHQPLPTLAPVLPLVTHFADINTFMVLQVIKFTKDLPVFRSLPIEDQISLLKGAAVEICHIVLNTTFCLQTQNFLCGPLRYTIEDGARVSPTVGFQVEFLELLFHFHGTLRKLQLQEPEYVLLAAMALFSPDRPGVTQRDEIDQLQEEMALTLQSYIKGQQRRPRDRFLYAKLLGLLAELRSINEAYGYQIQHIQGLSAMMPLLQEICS

SMILES	activity, negative = inhibition	Potency
CCOP(O)OCC	5.04% (inactive)	
N#Cc1ccc(Cl)cc1	9.28% (inactive)	
CNC(C)Cc1ccccc1OC (stereo unspecified)	-8.62% [at 42.5 µM] (inactive)	
O=C(O)C(F)(F)C(F)(F)C(F)(F)C(F)(F)C(F)(F)C(F)(F)C(F)(F)C(F)(F)C(F)(F)F	-18.5% (inactive)	
COc1c(C(C)(C)C)cc([N+](=O)[O-])c(C)c1[N+](=O)[O-]	35.8% (inactive)	
O=[N+]([O-])c1ccc(F)c([N+](=O)[O-])c1	-2.06% (inactive)	
CC1(C)[C@H](C=C(Cl)Cl)[C@@H]1C(=O)O[C@@H](C#N)c1cccc(Oc2ccccc2)c1	-17.3% (inactive)	
CCCCCC[N+](=O)[O-]	-8.15% (inactive)	
Nc1ccc([N+](=O)[O-])cc1[N+](=O)[O-]	42.3% (inactive)	
CCC(Cl)CCl (stereo unspecified)	2.16% (inactive)	
CCC(COC(=O)c1cc(OC)c(OC)c(OC)c1)(c1ccccc1)N(C)C (stereo unspecified)	43.1% [at 42.5 µM] (inactive)	
CC(c1ccc(O)cc1)(c1ccc(O)cc1)c1ccc(O)cc1		9.69 µM (active)
COC(=O)c1cncn1C(C)c1ccccc1 (stereo unspecified)	47.3% [at 42.5 µM] (inactive)	
Oc1ccc(Cl)c(Cl)c1Cl	21.8% (inactive)	
C=CC(=O)OCCCCO	-6.79% (inactive)	
O=C(CBr)c1ccccc1	72.3% (inactive)	
ClP(Cl)(Cl)(Cl)Cl	-4.81% (inactive)	
CCCCN(N=O)C(=N)N[N+](=O)[O-]		31.3 µM (active)
O=[N+]([O-])c1cc(C(F)(F)F)cc([N+](=O)[O-])c1Cl	59.8% (inactive)	
CCBr	5.07% (inactive)	
C/C=C/C=O	-9.41% (inactive)	
CCCCCCCCCCOC(=O)c1ccccc1C(=O)OCCCCCCCCCC	6.97% (inactive)	
Brc1ccccc1	-17.4% (inactive)	
C=CC(=O)OCC(C)O (stereo unspecified)	17.5% (inactive)	
CC(C)N(CCC(C(N)=O)(c1ccccc1)c1ccccn1)C(C)C (stereo unspecified)	24% [at 42.5 µM] (inactive)	

Biological target: Nuclear receptor subfamily 1 group I member 3 (Homo sapiens) (UniProt Q14994)
Test: qHTS assay to identify small molecule agonists of the constitutive androstane receptor (CAR) signaling pathway (AID 1224839); note: nearly all actives have a fitted effect of over 15% in size;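 for activation: HepG2 cells stably carrying human CAR and a CYP2B6 luciferase reporter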
Conditions: HepG2 hCAR CYP2B6-luciferase, agonist mode, 24 h; series mostly up to 92.4 µM; activation: at the top concentration
Outline: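 In this screen, CAR-driven CYP2B6 promoter activity is measured by luminescence in HepG2-CYP2B6-hCAR cells after 24 h with test compounds and 0.75 uM PK11195 (final concentration).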

SMILES	activation	Potency
CCOP(O)OCC	-1.23% (inactive)	
N#Cc1ccc(Cl)cc1	-0.486% (inactive)	
CNC(C)Cc1ccccc1OC (stereo unspecified)	-0.901% [at 42.5 µM] (inactive)	
O=C(O)C(F)(F)C(F)(F)C(F)(F)C(F)(F)C(F)(F)C(F)(F)C(F)(F)C(F)(F)C(F)(F)F	-2.33% (inactive)	
C=CC(=O)NCNC(=O)C=C	14% (inactive)	
COc1c(C(C)(C)C)cc([N+](=O)[O-])c(C)c1[N+](=O)[O-]		24.1 µM (active)
CCC(Cl)CCl (stereo unspecified)	-1.5% (inactive)	
CC(c1ccc(O)cc1)(c1ccc(O)cc1)c1ccc(O)cc1	-6.55% (inactive)	
COC(=O)c1cncn1C(C)c1ccccc1 (stereo unspecified)	11.1% [at 42.5 µM] (inactive)	
Oc1ccc(Cl)c(Cl)c1Cl	4.64% (inactive)	
C=CC(=O)OCCCCO	8.25% (inactive)	
ClP(Cl)(Cl)(Cl)Cl	-2.85% (inactive)	
CCCCN(N=O)C(=N)N[N+](=O)[O-]	-6.38% (inactive)	
O=[N+]([O-])c1cc(C(F)(F)F)cc([N+](=O)[O-])c1Cl	9.04% (inactive)	
CCBr	1.67% (inactive)	
C/C=C/C=O	4.57% (inactive)	
CCCCCCCCCCOC(=O)c1ccccc1C(=O)OCCCCCCCCCC	0.0537% (inactive)	
C=CC(=O)OCC(C)O (stereo unspecified)	11% (inactive)	
CC(C)N(CCC(C(N)=O)(c1ccccc1)c1ccccn1)C(C)C (stereo unspecified)	-0.159% [at 42.5 µM] (inactive)	

Tested on: not listed separately
Test: qHTS assay to identify small molecule antagonists of the estrogen related receptor signaling pathway with the pleiotropic PPARgamma coactivator (PGC) from Tox21 10K library - cell viability counter screen (AID 1224840; active = well fitted cell-killing curve with a large enough effect in the repeat runs, not every such curve was filed as active; note: nearly all actives have a fitted effect of over 40% in size)
Conditions: PGC/ERR reporter cells viability, CellTiter-Fluor, 17.5 h; series mostly up to 92.4 µM; viability change, negative = cytotoxic: at the top concentration
Outline: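 Compounds in DMSO, alongside positive and negative controls, were pinned onto PGC/ERR cells (2,000 per well). Exposure lasted 17.5 hours at 37 C, followed by a 30-minute CellTiter-Fluor incubation and fluorescence reading.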

SMILES	viability change, negative = cytotoxic	Potency
Cl/C=C\Cl	7.1% (inactive)	
CCOP(O)OCC	10.8% (inactive)	
N#Cc1ccc(Cl)cc1	6.18% (inactive)	
CNC(C)Cc1ccccc1OC (stereo unspecified)	-4.39% [at 42.5 µM] (inactive)	
O=C(O)C(F)(F)C(F)(F)C(F)(F)C(F)(F)C(F)(F)C(F)(F)C(F)(F)C(F)(F)C(F)(F)F	1.84% (inactive)	
C=CC(=O)NCNC(=O)C=C	-5.57% (inactive)	
COc1c(C(C)(C)C)cc([N+](=O)[O-])c(C)c1[N+](=O)[O-]	2.7% (inactive)	
O=[N+]([O-])c1ccc(F)c([N+](=O)[O-])c1		55 µM (active)
CC1(C)[C@H](C=C(Cl)Cl)[C@@H]1C(=O)O[C@@H](C#N)c1cccc(Oc2ccccc2)c1	3.22% (inactive)	
CCCCCC[N+](=O)[O-]	4.91% (inactive)	
Nc1ccc([N+](=O)[O-])cc1[N+](=O)[O-]	-28.2% (inactive)	
CCC(Cl)CCl (stereo unspecified)	1.14% (inactive)	
COC(=O)c1cncn1C(C)c1ccccc1 (stereo unspecified)	0.93% [at 42.5 µM] (inactive)	
C=CC(=O)OCCCCO	-15.9% (inactive)	
O=C(CBr)c1ccccc1	-16.5% (inactive)	
ClP(Cl)(Cl)(Cl)Cl	-1.54% (inactive)	

SMILES	viability change, negative = cytotoxic	Potency
CCCCN(N=O)C(=N)N[N+](=O)[O-]	-12.3% (inactive)	
Cc1cc(=O)[nH]o1	4.37% (inactive)	
COc1cc(Cl)c(OC)cc1Cl	4.68% (inactive)	
CC1C(=O)C[C@]2(C(C)C)C[C@H]12 (stereo partly specified)	-0.231% (inactive)	
CCBr	10% (inactive)	
C/C=C/C=O	0.302% (inactive)	
ClCc1cccc(Cl)c1	8.6% [at 42.5 µM] (inactive)	
CCn1cc[n+](C)c1		inactive and 55 µM (active)
CCCCCCCCCCOC(=O)c1ccccc1C(=O)OCCCCCCCCCC	-0.335% (inactive)	
Cc1ccc2ccccc2c1	-0.444% (inactive)	
Brc1ccccc1	11.3% (inactive)	
C=CC(=O)OCC(C)O (stereo unspecified)	0.547% (inactive)	
CC(C)N(CCC(C(N)=O)(c1ccccc1)c1ccccn1)C(C)C (stereo unspecified)	12.7% [at 42.5 µM] (inactive)	
CN1C(=O)C(O)N=C(c2ccccc2)c2cc(Cl)ccc21 (stereo unspecified)	-11.4% (inactive)	
O=Cc1ccc(Cl)cc1Cl	-4.12% (inactive)	

Tested on: not listed separately
Test: qHTS assay to identify small molecule antagonists of the estrogen related receptor signaling pathway with the pleiotropic PPARgamma coactivator (PGC) from Tox21 10K library (AID 1224841; call rule not given here; note: actives are mostly falling curves and most rising ones were filed inactive; nearly all actives have a fitted effect of over 50% in size)
Conditions: PGC/ERR reporter cell line, ONE-Glo luciferase, 18 h; series mostly up to 92.4 µM; activity, negative = inhibition: at the top concentration
Outline: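 Compound exposure ran 18 hours at 37 C in PGC/ERR cells (2,000/well) that had first rested 6 hours in a 37 C/5% CO2 incubator. Luciferase activity was then detected with One-Glo after a 30-minute room-temperature step.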

SMILES	activity, negative = inhibition	Potency
N#Cc1ccc(Cl)cc1	-1.91% (inactive)	
O=C(O)C(F)(F)C(F)(F)C(F)(F)C(F)(F)C(F)(F)C(F)(F)C(F)(F)C(F)(F)C(F)(F)F	-0.681% (inactive)	
C=CC(=O)NCNC(=O)C=C	63.9% (inactive)	
O=[N+]([O-])c1ccc(F)c([N+](=O)[O-])c1		49 µM (active)
CCC(Cl)CCl (stereo unspecified)	-0.41% (inactive)	
CC(c1ccc(O)cc1)(c1ccc(O)cc1)c1ccc(O)cc1		54.5 µM (active)
C=CC(=O)OCCCCO	36.6% (inactive)	
O=[N+]([O-])c1cc(C(F)(F)F)cc([N+](=O)[O-])c1Cl	-14.7% (inactive)	
COc1cc(Cl)c(OC)cc1Cl	-1.33% (inactive)	
CCBr	7.99% (inactive)	
ClCc1cccc(Cl)c1	-1.76% [at 42.5 µM] (inactive)	
CCCCCCCCCCOC(=O)c1ccccc1C(=O)OCCCCCCCCCC	2.84% (inactive)	
Cc1ccc2ccccc2c1	-0.0595% (inactive)	
C=CC(=O)OCC(C)O (stereo unspecified)	32.4% (inactive)	
CN1C(=O)C(O)N=C(c2ccccc2)c2cc(Cl)ccc21 (stereo unspecified)	0.481% (inactive)	
O=Cc1ccc(Cl)cc1Cl	5.97% (inactive)	
